Inconclusive results are not listed. Active and inactive are the calls of the source. Calls follow the shape of the dose curve; as a rule, active = well fitted inhibition curve with a large enough effect; inconclusive = small, poorly fitted or top-dose-only effect; inactive = no such curve, though single readings can be large or run the other way.

Data on 34 compounds can be found in PubChem BioAssay AID540360 (National Center for Advancing Translational Sciences (NCATS), 2011).

The test system of the assay is 6-phosphofructokinase (Trypanosoma brucei). In words: Confirmatory Assay to Find Inhibitors of T. brucei phosphofructokinase: probe SAR. The conditions noted are these: recombinant T. brucei PFK, ADP-Glo luminescence; series mostly up to 57.5 µM. The text has this:
NIH Molecular Libraries Probe Production Network [MLPCN] NIH Chemical Genomics Center [NCGC] Grant: 1 R03 MH092153-01 PI Name: Malcolm Walkinshaw, University of Edinburgh NCGC Assay Overview: Various species of the protozoan family Trypanosomatidae are responsible for a range of serious human diseases in tropical and subtropical areas of the world. […] Many of the disorders caused by trypanosomatids are fatal if left untreated, but most currently used drugs are inefficient and toxic. […] Oxidative metabolism involving the mitochondrial tricarboxylic acid cycle and oxidative phosphorylation are repressed in these parasites, and recent RNA interference (RNAi) experiments have shown that even partial depletion of certain individual glycolytic enzymes can lead to the death of cultured parasites. One such glycolytic enzyme, phosphofructokinase (PFK), catalyzes the formation of fructose-1,6-bisphosphate (F1,6BP) and ADP from fructose-6-phosphate (F6P) and ATP, and in many metabolic circumstances makes an important contribution to the control of flux through the glycolytic pathway. As a specific glycolytic target, PFK is particularly attractive as it catalyzes the first irreversible step in glycolysis, and structural and kinetic studies have shown very substantial and essential differences from corresponding host enzymes, allowing for the discovery of parasite-selective inhibitors. The goal of this screen is to find small-molecule inhibitors of T. brucei PFK using a biochemical assay that measures PFK activity as a function of ADP production. A luminescence-based assay for T. brucei PFK activity has been developed which uses luciferase to detect production of ADP. Traditional luciferase-based nucleotide detection reagents rely on ATP production as a direct substrate for the luciferase reaction; however, PFK catalyzes the transfer of a phosphate from ATP to F6P, resulting in the net depletion of ATP. To directly measure the ADP product of the PFK reaction, we used the ADP-Glo detection kit (Promega), which utilizes two separate reactions to 1) deplete all remaining uncatalyzed ATP and 2) convert all remaining ADP to ATP, which is then detected through a traditional luciferase-coupled reaction. Compounds were screened as a concentration-titration series that ranged from 57 uM to 0.3 nM.
NCGC Assay Protocol Summary: NCGC Assay Protocol Summary: Substrate buffer was dispensed into white, solid 1536-well plates at 3uL/well in 0.1M triethanolamine (TEA) buffer, pH 8.0, containing final concentrations of 5 mM MgCl2, 0.01% Tween20, 0.5 mM fructose-6-phosphate (F6P) and 0.1mM ATP. Then, 23 nL of compounds or DMSO were delivered to each well using a pin tool. One uL T. brucei PFK (0.1M TEA, 0.01% Tween20, 0.1% bovine serum albumin (BSA) and 1.25nM PFK, final concentrations) was then dispensed, and plates were incubated at room temperature for 45 min. The luminescent detection reagent, ADP-Glo (Promega), was then added in two steps: the first reagent, ADP-Glo (which converts remaining uncatalyzed ATP), was added at 2.5uL/well and incubated for ten minutes at room temperature, and the second component, Kinase Detection reagent (which converts ADP to ATP as a substrate for luciferase-based luminescence), was added immediately after at 5uL/well, followed by one final ten minute room temperature incubation. The plates were measured on a ViewLux plate reader for luminescent signal using a clear filter with a one second exposure. The %Activity was determined from the corrected luminescence values. As no specific T. brucei PFK inhibitors have been identified in the literature, 1x (1.25nM) and 0x PFK enzyme controls (untreated) were included to normalize %Activity of identified inhibitors; 0x enzyme values corresponded to 100%Activity (full inhibition), while 1x PFK enzyme values were used to normalize 0%Activity (no inhibition). Concentration-response curves were fitted to the signals arising from the resulting luminescence. […]
As for `Cc1cc(NC(=O)c2ccc(NC(=O)Cc3ccc(Cl)c(Cl)c3)cc2)no1`, the Potency entry was “inactive”. For the compound `O=C(Cc1ccc(Cl)c(Cl)c1)Nc1ccc(S(=O)(=O)O)cc1`, the Potency is 651 nM (active). To `COc1ccc(CC(=O)Nc2ccc(S(=O)(=O)Nc3cc(C)on3)cc2)cc1C` belongs “inactive”; to `Cc1cc(NS(=O)(=O)c2cccc(NC(=O)Cc3ccc(Cl)c(Cl)c3)c2)no1`, 16300 nM (active); to `Cc1cc(NS(=O)(=O)c2ccc(NC(=O)Cc3ccc4ccccc4c3)cc2)no1`, 6510 nM (active). In the case of `Cc1cc(NS(=O)(=O)c2ccc(NCCc3ccc(Cl)c(Cl)c3)cc2)no1` it was 4610 nM (active); in that of `O=C(Cc1ccc(Cl)c(Cl)c1)Nc1ccc(S(=O)(=O)Nc2ccc(C(=O)O)cc2)cc1`, 163 nM (active); in that of `COc1ccc(CC(=O)Nc2ccc(S(=O)(=O)Nc3cc(C)on3)cc2)cc1OC`, “inactive”. In the case of `Cc1cc(NS(=O)(=O)c2ccc(NC(=O)Cc3ccc(C)c(F)c3)cc2)no1` it was 5800 nM (active); in that of `Cc1cc(N[S+](=O)([O-])c2ccc(NC(=O)Cc3ccc(Cl)nc3)cc2)no1`, 20600 nM (active); in that of `O=C(Cc1ccc(Cl)c(Cl)c1)Nc1ccc(S(=O)(=O)Nc2ccon2)cc1`, 366 nM (active). For the compound `CN(C)c1cccc(NS(=O)(=O)c2ccc(NC(=O)Cc3ccc(Cl)c(Cl)c3)cc2)c1`, the Potency is 5800 nM (active). In the case of `Cc1cc(NS(=O)(=O)c2ccc(NC(=O)Cc3ccc(Cl)c(F)c3)cc2)no1` it was 580 nM (active); in that of `CCOC(=O)c1cccc(NS(=O)(=O)c2ccc(NC(=O)Cc3ccc(Cl)c(Cl)c3)cc2)c1`, “inactive”; in that of `Cc1cc(NS(=O)(=O)c2ccc(NC(=O)Cc3ccc(Cl)c(Cl)c3)cc2)no1`, 410 nM (active). Consider `Cc1cc(NS(=O)(=O)c2ccc(NC(=O)Cc3ccc(C)c(C)c3)cc2)no1`, for which the Potency is 18300 nM (active). Consider `Cc1cc(NS(=O)(=O)Cc2ccc(NC(=O)Cc3ccc(Cl)c(Cl)c3)cc2)no1`, for which the Potency was 2590 nM (active). For `O=C(Cc1ccc(Cl)c(Cl)c1)Nc1ccc(S(=O)(=O)Nc2ccccc2)cc1`, the Potency is 16300 nM (active). In the case of `Cc1cc(NS(=O)(=O)c2ccc(N(C)C(=O)Cc3ccc(Cl)c(Cl)c3)cc2)no1` it was 1630 nM (active); in that of `Cc1cc(NS(=O)(=O)c2ccc(NC(=O)Cc3ccc(Cl)cc3)cc2)no1`, 1830 nM (active); in that of `O=C(Cc1ccc(Cl)c(Cl)c1)Nc1ccc(S(=O)(=O)Nc2cccc(O)c2)cc1`, 1460 nM (active). Consider `O=C(Cc1ccc(Cl)c(Cl)c1)Nc1ccc(S(=O)(=O)Nc2ccn[nH]2)cc1`, for which the Potency was 517 nM (active). Turning to `Cc1cc(NS(=O)(=O)c2ccc(NC(=O)Cc3ccc(Cl)c(C(F)(F)F)c3)cc2)no1`, the Potency was 461 nM (active). Consider `O=C(Cc1ccc(Cl)c(Cl)c1)Nc1ccc(S(=O)(=O)Nc2cccc(C(=O)O)c2)cc1`, for which the Potency is 259 nM (active).

For the compound `Cc1cc(NC(=O)c2csc(NC(=O)Cc3ccc(Cl)c(Cl)c3)n2)no1`, the Potency entry is “inactive”. On to `Cc1cc(NS(=O)(=O)c2ccc(NC(=O)Cc3ccc(Cl)c(Cl)c3)cc2)on1`, for which the Potency was 206 nM (active). As for `Cc1cc(NS(=O)(=O)c2ccc(NC(=O)Cc3ccc(Cl)cc3Cl)cc2)no1`, the Potency was 4610 nM (active). Regarding `Cc1cc(NS(=O)(=O)c2ccc(NC(=O)Cc3cccc(Cl)c3)cc2)no1`, the Potency is 7300 nM (active). To `Cc1cc(NS(=O)(=O)c2ccc(C(=O)NCc3ccc(Cl)c(Cl)c3)cc2)no1` belongs 2910 nM (active). To `Cc1cc(NS(=O)(=O)c2ccc(NC(=O)Cc3ccc(Cl)c(Cl)c3)cc2)n(C)n1` belongs 1460 nM (active); to `Cc1cc(NS(=O)(=O)c2ccc(NC(=O)CCc3ccc(Cl)c(Cl)c3)cc2)no1`, 5170 nM (active); to `Cc1cc(N[S+](=O)([O-])c2ccc3cc(NC(=O)Cc4ccc(Cl)c(Cl)c4)ccc3c2)no1`, 5800 nM (active). Turning to `Cc1cc(N(C)S(=O)(=O)c2ccc(NC(=O)Cc3ccc(Cl)c(Cl)c3)cc2)no1`, the Potency is 2910 nM (active). To `O=C(Cc1ccc(Cl)c(Cl)c1)Nc1ccc(S(=O)(=O)Nc2cncnc2)cc1` belongs 819 nM (active).
